# PubChem BioAssay
# Calls of active or inactive are those of the source.
# How the values were obtained:
# [1] = small molecules captured by biotinylated probe aFSTL3 – biochemical, small-molecule microarray, fluorescence 635/667, stem cell growth factor project, primary screen (AID 1064); conditions: higher = more signal;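 note: measures binding of the biotinylated anti-FSTL3 antibody to printed compounds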
# [2] = binders from COS7 lysate, DM2A8 probe, primary screen, torsin A project, cell lysate, small-molecule microarray, fluorescence 635/667 (AID 1065); conditions: higher = more signal, COS7 lysate expressing mutant human TOR1A
# [3] = small molecules captured by biotinylated probe aFGF2 – biochemical, small-molecule microarray, fluorescence 635/667, stem cell growth factor project, primary screen (AID 1067); conditions: higher = more signal;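 note: measures binding of biotinylated aFGF2 protein to printed compounds on slides; z-score merges feature fluorescence and signal-to-noise across triplicate slides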
# [4] = small molecules captured by biotinylated probe aFGF10 – biochemical, small-molecule microarray, fluorescence 635/667, stem cell growth factor project, primary screen (AID 1071); conditions: higher = more signal;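 note: score merges 667 nm spot intensity and signal to noise from triplicate slides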
# [5] = biological target: Neurogenic locus notch homolog protein 2 (Homo sapiens) (UniProt Q04721); assay: small molecules binding Notch2 protein – biochemical, small-molecule microarray, 635 nm fluorescence, stem cell growth factors, primary screen (AID 1073); conditions: higher = more signal
# [6] = biological target: Pro-neuregulin-1, membrane-bound isoform (Homo sapiens) (UniProt Q02297); assay: small molecules binding neuregulin-1 protein – biochemical, small-molecule microarray, fluorescence 635/667, psychiatric disease protein project, primary screen (AID 1075); conditions: NRG1 binding, 635 nm fluorescence, higher = more signal;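 note: score combines 667 nm spot fluorescence with signal to noise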
# [7] = test system: Neuregulin-1 EGF-like domain; assay: small molecules binding NRG1 EGF domain – biochemical, small-molecule microarray, 635 nm fluorescence, primary screen (AID 1081); conditions: higher = more signal;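 note: binding of the protein to compounds printed on small-molecule microarray slides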
# [8] = FRG1 expression reporter modulators in myotubes – cell-based, C2C12 myotubes, firefly/Renilla luciferase, luminescence, FRG1 inhibition for FSHD, primary screen (AID 1084); conditions: FRG1 promoter luciferase, higher = more signal, called active from +8 up or from −8 down
# [9] = small molecules captured by biotinylated probe aFST – biochemical, small-molecule microarray, fluorescence 635/667, stem cell growth factor project, primary screen (AID 1086); conditions: higher = more signal;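 note: score merges 667 nm fluorescence with signal-to-noise of each printed compound spot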
# [10] = binders of probe aHhip on microarray, primary screen, stem cell growth factor project, biochemical, small-molecule microarray, fluorescence 635/667 (AID 1087); conditions: higher = more signal;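 note: score merges spot fluorescence at 667nm with spot signal to noise ratio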
# [11] = test system: PRMT1 (protein arginine N-methyltransferase 1); assay: small molecules binding arginine methyltransferase PRMT1 – biochemical, small-molecule microarray, 635 nm fluorescence, primary screen (AID 1088); conditions: higher = more signal;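 note: binding of Prmt1 protein to compounds spotted on small-molecule microarray slides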
# [12] = growth effects on S. cerevisiae YJM789 – YJM789 clinical isolate, OD600, 24 h, basal, primary screen (AID 1089); conditions: higher = more signal, called active from +8 up or from −8 down;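 note: growth of clinical yeast isolate S. cerevisiae YJM 789 seeded 1000 cells per well; test concentration not given here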
# [13] = S. pombe growth modifiers, basal conditions – strain 972, OD600, 24 h, no modulator, primary screen (AID 1090);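 note: basal condition with compound alone and no growth modifier present; test concentration not given here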; conditions: S. pombe 972 growth, higher = more signal, called active from +8 up or from −8 down
# [14] = budding yeast growth modifiers under rapamycin – strain BY4716, OD600, 96 h, primary screen (AID 1091); note: test concentration not given here; conditions: S. cerevisiae BY4716 + rapamycin, higher = more signal, called active from +8 up or from −8 down
# [15] = biological target: Torsin-1A-interacting protein 2 (Homo sapiens) (UniProt Q8NFQ8); assay: small molecules binding lysate-expressed LULL1 – cell lysate, human LULL1 lysate, 635/667 nm fluorescence, primary screen (AID 1092); conditions: small-molecule microarray, hLULL1 lysate binding, 635 nm fluorescence; higher = more signal;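 note: probe is lysate of COS7 cells overexpressing human LULL1; score merges per-feature 667 nm fluorescence with signal-to-noise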
# [16] = optical density change of DRC41 E. coli – strain DRC41, OD650, 24 h, E. coli filamentation project, primary screen (AID 1093);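 note: MC1000 strain lacking acrAB efflux and sulA so SOS filamentation is blocked; test concentration not given here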; conditions: E. coli DRC41 growth, higher = more signal, called active from +8 up or from −8 down
# [17] = probe aLefty2 binding to arrayed compounds – biochemical, biotinylated probe, 635/667 nm fluorescence, primary screen (AID 1094); conditions: small-molecule microarray, higher = more signal;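 note: score merges spot fluorescence near 667 nm with spot signal-to-noise ratio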
# [18] = test system: Noggin (protein binding on small-molecule microarray); assay: small molecules binding Noggin protein – biochemical, 635/667 nm fluorescence, primary screen (AID 1095); conditions: 635 nm fluorescence, higher = more signal;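 note: score merges 667 nm feature fluorescence with signal to noise over triplicate slides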
# [19] = biological target: Neurogenic locus notch homolog protein 3 (Homo sapiens) (UniProt Q9UM47); assay: small molecules binding NOTCH3 protein – biochemical, 635/667 nm fluorescence, primary screen (AID 1096); conditions: small-molecule microarray, 635 nm fluorescence, higher = more signal
# [20] = probe aEGFR binding to arrayed compounds – biochemical, biotinylated probe, 635/667 nm fluorescence, primary screen (AID 1097); conditions: small-molecule microarray, higher = more signal;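 note: probe is a biotinylated anti-EGFR antibody binding compounds printed on slides; score combines fluorescence near 667 nm and signal to noise of each spot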
# Neurogenic locus notch homolog protein 2 (Homo sapiens), sequence (Q04721 whole entry, looked up, canonical isoform): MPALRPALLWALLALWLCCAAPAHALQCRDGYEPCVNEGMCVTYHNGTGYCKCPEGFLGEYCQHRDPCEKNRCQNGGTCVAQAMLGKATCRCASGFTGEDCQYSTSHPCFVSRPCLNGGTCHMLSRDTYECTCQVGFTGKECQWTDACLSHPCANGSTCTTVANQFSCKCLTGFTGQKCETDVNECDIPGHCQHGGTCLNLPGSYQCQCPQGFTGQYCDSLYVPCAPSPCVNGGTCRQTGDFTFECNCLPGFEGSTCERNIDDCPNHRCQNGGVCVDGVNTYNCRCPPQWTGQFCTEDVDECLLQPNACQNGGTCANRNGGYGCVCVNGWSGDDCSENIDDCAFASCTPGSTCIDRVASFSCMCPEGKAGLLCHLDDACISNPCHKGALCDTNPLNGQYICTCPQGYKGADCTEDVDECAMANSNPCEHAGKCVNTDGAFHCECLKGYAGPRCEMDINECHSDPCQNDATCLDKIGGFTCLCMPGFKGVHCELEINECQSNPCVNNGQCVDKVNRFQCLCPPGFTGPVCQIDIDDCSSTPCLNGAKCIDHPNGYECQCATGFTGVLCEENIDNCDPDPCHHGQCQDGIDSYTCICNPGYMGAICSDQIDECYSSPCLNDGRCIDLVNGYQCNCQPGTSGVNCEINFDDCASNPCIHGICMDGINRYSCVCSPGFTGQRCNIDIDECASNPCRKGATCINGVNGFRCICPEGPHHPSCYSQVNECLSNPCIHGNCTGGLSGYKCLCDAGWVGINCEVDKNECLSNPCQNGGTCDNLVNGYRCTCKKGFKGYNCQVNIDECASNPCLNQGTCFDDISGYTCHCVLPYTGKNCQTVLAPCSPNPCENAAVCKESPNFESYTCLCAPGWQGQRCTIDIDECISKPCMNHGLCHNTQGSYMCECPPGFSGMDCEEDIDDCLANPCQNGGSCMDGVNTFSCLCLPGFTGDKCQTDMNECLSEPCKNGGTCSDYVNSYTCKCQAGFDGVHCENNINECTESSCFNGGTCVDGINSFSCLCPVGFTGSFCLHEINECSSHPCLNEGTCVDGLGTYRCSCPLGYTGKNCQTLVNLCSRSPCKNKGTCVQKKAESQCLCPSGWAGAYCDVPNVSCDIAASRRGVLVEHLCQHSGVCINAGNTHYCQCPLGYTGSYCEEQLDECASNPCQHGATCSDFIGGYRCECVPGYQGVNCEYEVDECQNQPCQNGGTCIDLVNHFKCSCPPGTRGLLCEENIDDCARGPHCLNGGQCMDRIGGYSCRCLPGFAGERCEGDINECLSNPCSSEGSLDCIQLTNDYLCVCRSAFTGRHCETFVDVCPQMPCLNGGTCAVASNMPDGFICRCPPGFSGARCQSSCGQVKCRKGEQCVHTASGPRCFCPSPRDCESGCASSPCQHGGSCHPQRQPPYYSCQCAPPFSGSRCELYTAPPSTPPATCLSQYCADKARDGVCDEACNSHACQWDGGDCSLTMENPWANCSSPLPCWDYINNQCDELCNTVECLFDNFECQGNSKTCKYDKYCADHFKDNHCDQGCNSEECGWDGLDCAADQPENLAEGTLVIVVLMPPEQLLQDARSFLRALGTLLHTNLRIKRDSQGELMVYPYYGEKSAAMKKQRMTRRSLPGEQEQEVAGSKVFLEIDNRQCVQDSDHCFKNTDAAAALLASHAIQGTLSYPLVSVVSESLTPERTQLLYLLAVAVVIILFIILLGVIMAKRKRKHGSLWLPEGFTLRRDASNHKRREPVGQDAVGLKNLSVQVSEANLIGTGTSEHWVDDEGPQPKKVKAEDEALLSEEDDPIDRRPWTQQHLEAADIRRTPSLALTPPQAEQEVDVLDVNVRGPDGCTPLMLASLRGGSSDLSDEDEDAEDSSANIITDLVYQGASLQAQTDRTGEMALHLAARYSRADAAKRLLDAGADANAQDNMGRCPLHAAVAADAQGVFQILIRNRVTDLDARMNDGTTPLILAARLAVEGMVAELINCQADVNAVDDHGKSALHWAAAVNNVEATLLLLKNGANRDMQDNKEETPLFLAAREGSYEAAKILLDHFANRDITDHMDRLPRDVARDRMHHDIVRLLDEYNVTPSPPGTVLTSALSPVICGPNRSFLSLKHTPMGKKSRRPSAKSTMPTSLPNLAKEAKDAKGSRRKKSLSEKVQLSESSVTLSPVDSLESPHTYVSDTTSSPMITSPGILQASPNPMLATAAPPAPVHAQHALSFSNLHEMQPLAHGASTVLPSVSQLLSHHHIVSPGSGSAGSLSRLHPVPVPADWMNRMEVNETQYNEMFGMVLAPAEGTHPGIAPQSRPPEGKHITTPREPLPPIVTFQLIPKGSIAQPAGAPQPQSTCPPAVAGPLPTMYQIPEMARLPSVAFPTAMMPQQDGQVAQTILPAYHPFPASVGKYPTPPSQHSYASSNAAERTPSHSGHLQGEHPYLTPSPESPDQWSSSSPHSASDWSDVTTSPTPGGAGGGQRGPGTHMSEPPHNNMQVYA
# Pro-neuregulin-1, membrane-bound isoform (Homo sapiens), sequence (Q02297 whole entry, looked up, the tested form may be a part, canonical isoform): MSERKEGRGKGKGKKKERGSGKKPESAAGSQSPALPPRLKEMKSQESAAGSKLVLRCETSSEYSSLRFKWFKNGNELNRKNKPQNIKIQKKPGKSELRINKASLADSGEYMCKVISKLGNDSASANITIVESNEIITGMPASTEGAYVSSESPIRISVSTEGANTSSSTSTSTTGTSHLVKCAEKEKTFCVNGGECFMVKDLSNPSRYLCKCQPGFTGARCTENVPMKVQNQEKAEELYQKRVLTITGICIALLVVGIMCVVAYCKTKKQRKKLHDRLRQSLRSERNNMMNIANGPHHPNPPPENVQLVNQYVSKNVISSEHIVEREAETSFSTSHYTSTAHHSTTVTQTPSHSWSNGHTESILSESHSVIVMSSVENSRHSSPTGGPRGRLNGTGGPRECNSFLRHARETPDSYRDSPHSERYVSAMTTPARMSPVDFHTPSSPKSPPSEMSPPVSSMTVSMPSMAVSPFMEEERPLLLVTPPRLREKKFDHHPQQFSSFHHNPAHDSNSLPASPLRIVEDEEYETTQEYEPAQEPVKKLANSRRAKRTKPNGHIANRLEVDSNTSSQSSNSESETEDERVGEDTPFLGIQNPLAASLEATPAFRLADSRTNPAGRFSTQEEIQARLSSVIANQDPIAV
# Torsin-1A-interacting protein 2 (Homo sapiens), sequence (Q8NFQ8 whole entry, looked up): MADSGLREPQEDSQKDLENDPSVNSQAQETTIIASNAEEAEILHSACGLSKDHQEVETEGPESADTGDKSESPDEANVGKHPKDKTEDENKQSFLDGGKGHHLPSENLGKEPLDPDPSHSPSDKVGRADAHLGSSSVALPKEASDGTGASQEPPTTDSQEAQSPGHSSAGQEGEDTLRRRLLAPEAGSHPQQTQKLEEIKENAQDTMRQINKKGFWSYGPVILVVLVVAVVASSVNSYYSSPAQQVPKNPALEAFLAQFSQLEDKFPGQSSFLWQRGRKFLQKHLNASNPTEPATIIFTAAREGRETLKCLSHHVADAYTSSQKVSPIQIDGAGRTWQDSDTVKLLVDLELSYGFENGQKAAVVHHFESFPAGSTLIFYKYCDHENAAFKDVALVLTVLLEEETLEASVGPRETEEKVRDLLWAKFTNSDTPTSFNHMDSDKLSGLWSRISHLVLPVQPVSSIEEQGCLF
SMILES,composite z-score [1],composite z-score [2],composite z-score [3],composite z-score [4],composite z-score [5],composite z-score [6],composite z-score [7],z-score [8],composite z-score [9],composite z-score [10],composite z-score [11],z-score [12],z-score [13],z-score [14],composite z-score [15],z-score [16],composite z-score [17],composite z-score [18],composite z-score [19],composite z-score [20]
C=C(CCCC)/C(=C/C[C@@H](OC(=O)c1ccncc1)c1ccccc1OCCO)c1cc(C(=O)OC)ccc1OC,-0.256,0.815,-0.0628,0.173,0.791,1.17,1.2,0.488 (inactive),-0.242,-0.0296,1.49,0.176 (inactive),-0.587 (inactive),0.259 (inactive),2.75,0.478 (inactive),-0.0154,0.987,0.754,0.0895
COCC(=C=CC[C@@H](O)c1ccccc1OCCO)C[C@@H](O)COCc1ccccc1,0.181,1.12,-0.0267,1.06,-0.258,1.68,1.01,-1.11 (inactive),0.463,0.891,1.23,-0.893 (inactive),-1.68 (inactive),-1.26 (inactive),2.62,1.73 (inactive),0.437,1.01,-0.0082,0.0017
COC(=O)[C@@]1(Cc2ccc(OC)cc2)[C@H]2c3cc(C(=O)N4CCCC4)n(Cc4ccc(C)o4)c3C[C@H]2CN1C(=O)c1ccccc1,0.833,-0.0673,0.218,1.15,1.62,1.83,0.266,8.22 (active),1.05,-0.116,0.622,-19.7 (active),-15.7 (active),-2.14 (inactive),3.24,-0.715 (inactive),0.292,0.355,1.07,0.0059
Cc1ccccc1C(O)C1C=CC2C(=O)N(Cc3ccccc3)C(=O)C2N1n1cnnc1 (stereo not given),-0.281,0.34,-0.0085,0.304,1.02,1.03,0.92,0.253 (inactive),0.475,0.0053,0.601,-1.26 (inactive),0.658 (inactive),-0.796 (inactive),2.38,-0.0518 (inactive),0.0873,0.162,1.05,0.045
O=C1c2ccccc2C(=O)C2CC([C@H]3Oc4ccccc4S(=O)(=O)N4CCC[C@@H]34)=CCC12 (stereo not given in full),-0.253,-0.0672,-0.176,-0.159,0.193,0.583,0.449,-1.71 (inactive),-0.0883,0.21,-0.739,0.151 (inactive),-0.717 (inactive),0.388 (inactive),-0.312,1.47 (inactive),-0.116,0.162,-0.42,-0.124
